Bioassay records (PubChem BioAssay)
Most compounds without a hit are left out; they make up all but 2.4% or so of the library.
CHO-K1 Ca antag = M1 antagonist counterscreen hit in parental CHO-K1 cells; ATP-induced calcium, Fluo-8 fluorescence; inhibition, % at 3 µM; 360,000 tested, 0.6% active; AID 602250;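 active means inhibition above a per-plate cutoff, the plate's mean sample inhibition plus 3 SD, cut at about 24% in these data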;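 further: 0% = DMSO plus EC80 ATP and 100% = DMSO alone without ATP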
M1 PAM = human M1 muscarinic receptor positive allosteric modulators, primary screen, CHO-K1 cells, Fluo-8 calcium fluorescence, 1536-well; AID 588819, 2011; Muscarinic acetylcholine receptor M1 (Homo sapiens), P11229; activation, % at 3 µM; CHO-K1 hM1, ACh EC20; 0% = ACh EC20, 100% = maximal ACh; 360,000 tested, 0.088% active; in the data active means activation above about 19%, passing the limit was not always enough
Target sequence (P11229 whole entry, looked up): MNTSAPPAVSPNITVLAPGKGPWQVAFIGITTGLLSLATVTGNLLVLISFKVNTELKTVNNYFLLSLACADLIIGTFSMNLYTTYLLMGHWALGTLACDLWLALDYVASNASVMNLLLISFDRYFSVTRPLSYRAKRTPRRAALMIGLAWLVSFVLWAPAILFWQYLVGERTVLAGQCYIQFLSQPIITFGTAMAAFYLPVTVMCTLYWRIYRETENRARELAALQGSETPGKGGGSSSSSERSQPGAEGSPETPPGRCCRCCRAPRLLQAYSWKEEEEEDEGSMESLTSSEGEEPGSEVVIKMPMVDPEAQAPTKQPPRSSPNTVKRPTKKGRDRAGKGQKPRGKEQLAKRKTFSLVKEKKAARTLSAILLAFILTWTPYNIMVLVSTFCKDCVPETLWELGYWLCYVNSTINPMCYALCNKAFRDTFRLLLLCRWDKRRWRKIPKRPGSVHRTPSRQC
CHO-K1 Ca PAM = nonselective calcium activators in parental CHO-K1 cells, primary screen, counter-screen for M1 PAM project, cell-based, Fluo-8 calcium fluorescence, full deck, 1536-well | ATP EC20; 0% at ATP EC20, 100% at ATP max | activation, % at 3 µM | 360,000 tested, 0.02% active | AID 602247, 2012;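 active means activation above the run cutoff, the mean activation of all test compounds plus 3 SD, cut at about 40% in these data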;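 further: peak over basal fluorescence ratio in a 140 s read after ATP addition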
CHO-K1 Ca ag = counter-screen for M1 agonists: effect in parental CHO-K1 cells. Fluo-8 calcium fluorescence; scaled to maximal ATP response, vehicle zero. activation, % at 3 µM. 360,000 tested, 0.48% active. AID 602248, 2012; in the data active means activation above about 15%;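 further: untransfected CHO-K1 host cells lacking M1 receptor as counterscreen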
CHRM1 agonist = human M1 muscarinic receptor agonists, primary screen, Fluo-8 calcium fluorescence, CHO-K1 cells, HTS; Muscarinic acetylcholine receptor M1 (Homo sapiens), P11229; CHO-K1 hM1, agonist mode; 0% DMSO, 100% acetylcholine EC100; 360,000 tested, 0.33% active; activation, % at 3 µM;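 active means activation above the run's mean compound activation plus 3 SD, cut at about 16% in these data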;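 further: peak over basal fluorescence ratio within a 140 s kinetic read after compound addition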
M1 antag = human M1 muscarinic receptor antagonists, primary screen, CHO-K1 cells, Fluo-8 calcium fluorescence, 1536-well | CHO-K1 hM1, ACh EC80 antagonist | inhibition, % at 3 µM | 360,000 tested, 1.3% active | AID 588852, 2011;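 active means percent inhibition above its own plate's cutoff, namely the mean of that plate's compound wells plus 3 SD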;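 further: peak over basal fluorescence ratio during 140 s after agonist addition; 0% = ACh EC80 plus DMSO and 100% = DMSO alone without agonist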
Starred values were filed as active, the others as inactive.

SMILES	CHO-K1 Ca antag	M1 PAM	CHO-K1 Ca PAM	CHO-K1 Ca ag	CHRM1 agonist	M1 antag
C=CCNC(=O)C1CC(=O)N(c2ccc(OCC(=O)Nc3ccccc3)cc2)C1 (stereo not given)	-11	1	5	1	-3	0
C[C@H](CO)N1C[C@H](C)[C@@H](CN(C)Cc2cccnc2)Oc2ncc(-c3cccc(C#N)c3)cc2C1=O	5	-2	-4	2	-11	-2
COc1ccc(C(=O)C2CCN(C(=S)NCCc3ccccc3)CC2)cc1	-19	7	23	6	-3	-1
CN1OC[C@@H]2CN[C@H](c3cccc(-c4ccccc4)c3)C[C@@H]21	-3	20	2	0	-7	-9
Cc1nn(C(C)C(=O)NCc2ccco2)c(C)c1[N+](=O)[O-] (stereo not given)	-1	10	15	19*	2	-11
CCC1(c2ccccc2)NC(=O)N(CC(=O)Nc2ccccc2C(=O)NC2CC2)C1=O (stereo not given)	-16	10	26	2	0	-11
COc1cccc2oc(-c3ccco3)cc(=O)c12	-8	10	-8	0	-5	9
O=C1CCc2cc(S(=O)(=O)NCCC(=O)NC3CCCCC3)ccc2N1	-9	3	-1	1	-3	-1
CC1=C(C(=O)Nc2cccnc2)C(c2ccc3c(c2)OCO3)C2=C(CCCC2=O)N1 (stereo not given)	-5	4	13	0	-3	-20
Cc1cccc(NS(=O)(=O)c2ccc(C(=O)NCC(c3ccccc3)N(C)C)cc2)c1C (stereo not given)	-1	-19	-14	14	4	27*
c1ccc(C2[C@H]3CN(Cc4cccnc4)[C@H](c4ccccc4)C34CC2(c2cccnc2)C4)cc1 (stereo not given in full)	-3	-31	-8	-1	-11	40*
O=C(NCCCN1CCCC1)c1[nH]c(C(F)(F)F)nc1-c1ccccc1	-16	15	2	0	1	-40
CC(C(=O)NCC1(c2ccccc2)CCCC1)N1CCOCC1 (stereo not given)	-5	-2	10	1	-7	-3
CCCCN(C=O)c1c(CC)nc2ccc(C(=O)NCc3cccs3)cn12	-15	13	20	1	-4	-24
COc1ccc(CCNC(=O)c2ccc(-c3ccc([N+](=O)[O-])cc3Cl)o2)cc1	-14	-5	20	2	-4	0
Cn1c(SCc2cccc([N+](=O)[O-])c2)nc2ccccc2c1=O	-3	-13	-9	2	0	36*
CCCc1ncc(C(O)(c2ccccc2)c2ccccc2)n1C	-4	-32	18	1	-13	94*
O=C1c2cccc3c(O)ccc(c23)C(=O)N1Cc1ccco1	26*	-23	-4	65*	68*	30*
CCCc1cc2c(=O)c(-c3nc4ccccc4s3)c(COCC(=O)O)oc2cc1O	19	8	2	2	-6	-3
O=c1c2cc(N3CCOCC3)ccc2[nH]c(=S)n1CCCN1CCCCCC1	-2	-24	11	0	-6	23*
FC(F)(F)c1cnc2c(c1)[nH]c(=S)n2-c1ccc(Cl)cc1	2	-20	5	16*	0	20
CC1(C)CCN2CCC(C)(C)c3c(O)ccc1c32	26*	-10	3	34*	23*	25
O=C(NCCCN1CCCC1)c1ccc2c(c1)N(Cc1ccccc1F)C(=O)c1ccccc1S2=O (stereo not given)	1	-20	-9	0	-6	33*
CN1CCC(Oc2ccc(Sc3ccccc3)cc2)CC1	-6	-1	11	2	12	11
CN(Cc1ccccc1)C(=O)c1csc([C@@H]2C[C@H](O)[C@@H](CO)O2)n1	9	7	-9	0	-4	-9
SMILES	CHO-K1 Ca antag	M1 PAM	CHO-K1 Ca PAM	CHO-K1 Ca ag	CHRM1 agonist	M1 antag
C=CCNc1nc2c(c(=O)n(C)c(=O)n2C)n1CC	31*	7	-9	1	-1	0
CCCCC(=O)NNC(=S)NCc1ccccc1	-24	3	11	0	-3	39*
COc1ccc([C@H]2CN(Cc3ccccc3)C(=O)[C@@H]2CC(=O)Nc2ccccc2)cc1	1	9	4	1	-2	-21
C[C@@H]1CN([C@@H](C)CO)C(=O)CCCn2cc(nn2)CO[C@H]1CN(C)S(=O)(=O)c1ccc(Cl)cc1	-4	9	21	1	-9	-16
COc1ccccc1C(=O)NCC(=O)OCC(=O)c1ccc2c(c1)-c1ccccc1C2	-1	14	7	0	-1	-8
C/C(=N\N1C(=O)CSC1=S)c1ccc(Br)cc1	4	1	7	19*	-6	1
CC(C)N1CCN(c2ccncc2S(=O)(=O)N2CCN(C)CC2)CC1	-6	-26	13	0	-8	47*
COc1ccccc1CNS(=O)(=O)c1ccc2c(c1)CC(C)N2C(=O)C1CC1 (stereo not given)	-15	-8	5	15	3	3
Cn1cc(-c2csc(C(O)c3ccc(F)c(F)c3)n2)cn1 (stereo not given)	0	8	7	2	1	-13
CCOC(=O)c1c(N2C(=O)Nc3ccccc3N2O)n[nH]c1-c1cccc(Cl)c1	24*	-4	-16	0	-6	1
Cc1ccccc1NC(=O)c1ccc(F)c(S(=O)(=O)N2CCCCC2)c1	2	6	0	19*	-1	-7
O=C(NCc1ccco1)c1ccccc1NS(=O)(=O)c1ccc(Br)s1	24*	-1	0	8	1	-2
O=C(Nc1ccc(N2CCOCC2)cc1)c1cccc(S(=O)(=O)N2CCCC2)c1	-14	-29	7	2	-11	34*
CCC(O)(CCN1CCCCC1)c1ccccc1 (stereo not given)	-1	-22	1	0	-5	76*
COc1cccc(C(=O)C2CCCN(Cc3ccc(OC)c(Cn4cncn4)c3)C2)c1 (stereo not given)	0	-22	-14	0	-8	37*
O=C(CCCN1CCC(C(=O)c2ccc(F)cc2)CC1)c1ccc(F)cc1	-4	-28	9	4	-9	89*
Cn1c(=O)cc2c3c(c(N4CCCCC4)ccc31)C(=O)c1ccccc1-2	9	5	-9	0	0	4
Oc1ccc(Nc2nnc(-c3ccc(O)cc3)c3ccccc23)cc1	-1	-22	-13	0	-8	36*
